Many of the other results were omitted from the sample, so hits are more common in it than they were.
IL1B secr inh = inhibitors of inflammasome signaling (IL-1 beta secretion) | actives 4.7% (n = 360,000) | THP-1 LPS/ATP IL-1B secretion, AlphaLISA, 16 h; stronger effect = lower value | activity change, % at 57.5 µM | AID 743279; in the data active means activity change below about -50%; inconclusive means mostly about -30% to -49%
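THP-1 cells pretreated 1 hr with compounds (up to 57.5 uM final), then stimulated with LPS (250 ng/mL final) plus ATP (1.25 mM final); secreted IL-1B measured by AlphaLISA after 16 hr, decreased signal indicating inhibition.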
DT40 TDP1 CPT = DT40-hTDP1 cell growth loss with CPT | actives 12% (n = 420,000) | chicken DT40 Tdp1-/-;hTDP1 cells + 20 nM CPT, ATP luminescence, 48 h | Potency, µM (titrated, usually from 46.2 µM), hits mostly inhibitors; further: nearly all actives have a fitted effect of over 55% in size
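Chicken DT40 Tdp1-/- cells stably complemented with human TDP1 were seeded at 400 cells/well in medium containing 20 nM camptothecin, exposed to pin-transferred compounds, and grown at 37 °C for at least 48 hr. Viability was read as ATP luminescence.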
ALOX12 inh = inhibitors of human 12S-lipoxygenase ALOX12 | P18054 | purified 12hLO, xylenol orange hydroperoxide absorbance | Potency, µM (series often up to 108 µM), most hits filed as inhibitors | actives 1.1% (n = 580,000) | AID 1671190
Target sequence (P18054 whole entry, looked up): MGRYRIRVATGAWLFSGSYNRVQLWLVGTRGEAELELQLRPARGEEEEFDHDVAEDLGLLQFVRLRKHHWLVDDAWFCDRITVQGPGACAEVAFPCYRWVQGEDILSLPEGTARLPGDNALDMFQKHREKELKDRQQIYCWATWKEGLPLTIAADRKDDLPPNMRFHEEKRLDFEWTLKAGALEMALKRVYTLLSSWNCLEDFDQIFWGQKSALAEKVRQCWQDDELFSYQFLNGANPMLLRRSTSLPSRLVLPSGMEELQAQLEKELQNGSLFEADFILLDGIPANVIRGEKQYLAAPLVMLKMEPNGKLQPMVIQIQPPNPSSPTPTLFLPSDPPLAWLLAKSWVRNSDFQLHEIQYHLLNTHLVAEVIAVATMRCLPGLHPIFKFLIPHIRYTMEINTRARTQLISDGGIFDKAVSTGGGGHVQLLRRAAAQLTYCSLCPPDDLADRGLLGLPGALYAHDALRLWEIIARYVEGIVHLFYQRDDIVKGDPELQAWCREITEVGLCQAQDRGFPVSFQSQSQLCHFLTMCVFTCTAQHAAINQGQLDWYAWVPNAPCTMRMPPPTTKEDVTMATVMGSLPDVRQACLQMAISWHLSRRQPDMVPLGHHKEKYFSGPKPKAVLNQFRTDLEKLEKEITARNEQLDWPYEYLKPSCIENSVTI
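Hydroperoxide product was detected by ferrous iron/xylenol orange as the 573 to 405 nm absorbance ratio. Arachidonic acid at 40 uM (final) was turned over for 30 min at room temperature by 150 nM human 12hLO, pH 7.0 Hepes buffer, after 15 min compound preincubation.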
TDP1 cell noCPT = qHTS for Inhibitors of human tyrosyl-DNA phosphodiesterase 1 (TDP1): qHTS in cells in absence of CPT; actives 15% (n = 420,000); DT40 Tdp1-/- hTDP1 cells, no CPT, ATP luminescence, 48 h; Potency, µM (top dose mostly 46.2 µM), hits mostly inhibitors; AID 686978, 2013; further: nearly all actives have a fitted effect of over 55% in size
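Chicken DT40 Tdp1-/- cells complemented with human TDP1, screened without camptothecin (DMSO vehicle only), 400 cells/well. Compounds pin-transferred, cells incubated at 37 °C for at least 48 hr. Growth read as ATP-dependent luminescence (CellTiter-Glo, 30 min at RT).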
HT1080-NT tox = kills 2HG-producing HT-1080-NT fibrosarcoma cells. actives 1.6% (n = 360,000). Potency, µM (doses to about 46.1 µM), usual class: cytotoxic. AID 686970. HT-1080-NT fibrosarcoma viability, CellTiter-Glo ATP luminescence, 48 h;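 further: NT is the 2HG producing partner of a matched IDH1 knockdown line; nearly all actives have a fitted effect of over 55% in size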
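HT-1080-NT; 750 cells/well; 5% FBS RPMI; 48 h compound, 37 degrees C; CellTiter-Glo luminescence; curve fitting and curve-class assignment.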
HT1080 IDH1KD tx = toxicity to HT-1080 IDH1 knockdown cells (counter line). Potency, µM (titrated, usually from 46.1 µM), usual class: cytotoxic. HT-1080 IDH1 knockdown viability, ATP luminescence, 48 h. AID 686971. actives 2% (n = 360,000)
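Using the IDH1-knockdown HT-1080 line run in the same batch and compound series as the NT line, viability after 48 h at 37 °C was determined by CellTiter-Glo luminescence and expressed as % activity.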
Hits are given with their value; n = inactive; u = inconclusive; x = not tested or not shown; [ ] = remark or other dose. Unless noted, the call rests on the fitted dose curve; in most records, active means well fitted curve in the direction sought with a large enough effect; inconclusive means small, poorly fitted or top-dose-only effect, or another doubt; inactive means no such curve, though single readings can be large; an effect the other way counts as inactive or inconclusive.

SMILES	IL1B secr inh	DT40 TDP1 CPT	ALOX12 inh	TDP1 cell noCPT	HT1080-NT tox	HT1080 IDH1KD tx
COCCNS(=O)(=O)c1cc(C(=O)O)cc(-c2ccc(OC)c(F)c2)c1	x	x	n	x	x	x
CS(=O)(=O)N1CCN(c2ccccc2NC(=O)c2ccc([N+](=O)[O-])o2)CC1	u	3.66µM	n	8.2µM	n	n
O=C(c1cc(F)ccc1Br)N1CCC(n2c(=O)[nH]c3ccccc32)CC1	x	x	n	x	x	x
CC(C)(C)NC(=O)CN1C(=O)NC(c2ccccc2)(c2ccccc2)C1=O	n	n	n	n	n	n
CCCc1ccc(C(=O)C(C)OC(=O)c2c(OC)cccc2OC)cc1 (stereo not given)	x	x	n	x	x	x
COc1ccc(Cc2c(-c3ccco3)nc3ccc(Cl)cn23)c(C)c1	n	u	u	u	n	u
NNC(=O)c1cnn(-c2ccccc2)c1-n1cccc1	n	n	n	n	u	u
COC(=O)CN1C(=O)N(CCc2ccccc2)C2(CCN(Cc3ccc4c(c3)CCO4)CC2)C1=O	x	x	n	x	x	x
CCN1/C(=C\C(C)=O)Sc2ccc(OC)cc21	n	u	x	n	n	n
C=C[C@@H]1c2c(F)cccc2N(S(=O)(=O)c2ccc(C)cc2)[C@H](c2ccc(C(=O)OC)cc2)C1(C#N)C#N	n	u	u	u	n	n
Cc1ccccc1N1C(=O)C(Cl)=C(N2CCCCCC2)C1=O	n	29.1µM	n	u	n	n
COCCC(=O)N1CCC(N2CCCC(C(=O)NCc3ccccn3)C2)CC1 (stereo not given)	x	x	n	x	x	x
Nc1nccnc1C(=O)NCc1ccnc(Oc2ccc(F)cc2)c1	x	x	n	x	x	x
COC(=O)CC(=O)CSc1nc2c(cc1C#N)CCC2	n	18.4µM	n	u	u	u
Cc1cnc2c(S(=O)(=O)N(C)CC3CCCCC3)cccc2c1	x	x	n	x	x	x
CCCCCNC1=CC(=O)CC(c2ccccc2)C1 (stereo not given)	n	u	n	18.4µM	u	n[9.24 µM]
O=C(c1ccn[nH]1)N1CC=C(c2cnc3cnc(-c4ccccc4)cn23)CC1	x	x	n	x	x	x
O=C(/C=C/c1ccccn1)c1cc(Br)ccc1O	u	23µM	u	23µM	n	n
COc1cc2sc3ccc(-c4ccc(CN5CCOCC5)cc4)cc3c(=O)c2cc1OC	n	18µM	n	13µM	n	n
COc1c(/C=N/NC(N)=S)c(C)nn1-c1ccccc1	n	u	n	u	n	n
COc1cccc(CN(C)C(=O)c2ccc(S(=O)(=O)N3CCCC3)cc2)c1OC	n	u	n	u	n	n
COc1ccc2cc3cc(C(=O)N4CC(C)CC(C)C4)oc3nc2c1 (stereo not given)	n	n	x	n	u	u
COc1ccc(CCNC(=O)CSc2nnc(-c3cccc(C)c3)o2)cc1OC	n	n	n	n	n	n
Cc1cc(C)cc(NC(=S)NCCC(c2ccccc2)c2ccccc2)c1	x	x	n	x	x	x
CCCN1CCC(=O)N([C@H](CSc2ccc(Br)cc2)c2ccccc2)CC1	n	u	u	16.4µM	n	n
SMILES	IL1B secr inh	DT40 TDP1 CPT	ALOX12 inh	TDP1 cell noCPT	HT1080-NT tox	HT1080 IDH1KD tx
O=C1CCN(CCc2ccccc2)CCN1[C@H](CSc1ccc(Br)cc1)c1ccccc1	n	u	u	18.4µM	n	n
O=C(c1cccnn1)N1CC(F)(F)C[C@H]1c1nc(C2CC2)no1	x	x	n	x	x	x
CCCSc1nnc(Sc2nnnn2-c2ccccc2)s1	-62	4.6µM	n	2.9µM	16µM	23µM
COc1ccc(/C(=N\Nc2ccccc2C(=O)O)c2ccccc2)cc1	n	n	n	n	n	n
CCc1ccc(C23OC(=O)C(C)(C)C2OC(=O)C3(C)C)cc1 (stereo not given)	x	x	n	x	x	x
Cc1ccc2oc(=O)cc(CN3CCN(C/C=C/c4ccccc4)CC3)c2c1	n	u	n	16µM	n	n
Cc1ccncc1-c1c(C)nn2c1N(Cc1cccc(O)c1)CCC2	x	x	32µM	x	x	x
Fc1ccc(-c2cc(CC3(NCc4ccc5c(c4)OCO5)COC3)no2)cc1	x	x	n	x	x	x
COc1ccc(CN2CCN(C(=O)c3cc4cc(C)ccc4nc3C)CC2)cc1	x	x	n	x	x	x
CN(C)c1ccc(C(I)C(I)c2ccnc3ccccc23)cc1 (stereo not given)	x	11µM	x	10µM	x	x
O=C(c1ccc2c(c1)OCO2)N1CCC2(CC1)NC(=O)N(c1ccccc1Cl)N2	x	x	2µM	x	x	x
N#CC(c1nc2ccccc2nc1N1CCOCC1)S(=O)(=O)c1ccccc1 (stereo not given)	x	n	u	29µM	n	n
COc1ccc(C(NC(=O)C2CCN(Cc3ccc(Oc4ccccc4)cc3)CC2)c2ccccc2C)cn1 (stereo not given)	u	21µM	u	18µM	16µM	u
COCc1nc(C2CCN(S(=O)(=O)c3ccc(C#N)cc3)C2)no1 (stereo not given)	x	x	n	x	x	x
N=C(N)SCc1cn(-c2ccccc2)nc1-c1ccc(Br)cc1	-77	9.2µM	u	7.3µM	5.2µM	5.2µM
COc1ccc(C2CC(O)(c3ccccc3)Oc3cc(OC)cc(OC)c32)cc1 (stereo not given)	u	23µM	n	u	n	n
O=C1NC(=O)/C(=C\c2ccc(N3CCOCC3)o2)N1	n	n	20µM	n	n	n
CCOc1ccccc1C1CC(=O)NC(C)=C1C(=O)OCc1ccc(C)cc1 (stereo not given)	x	u	n	16µM	x	x
Oc1ccc(O)c(Cc2nc3ccccc3[nH]2)c1	n	u	u	8.2µM	n	n
CCOc1cc(N2CCOCC2)c(OCC)cc1NC(=O)c1c(-c2ccccc2)noc1C	n	u	n	n	n	n
O=C(NN1C(=O)/C(=C/c2ccc(O)c(O)c2)SC1=S)c1ccccc1	n	u	u	12µM	n	u
CCCn1c(C(O)c2cc(OC)c(OC)c(OC)c2)nc2ccccc21 (stereo not given)	n	u	n	21µM	n	n
Cc1ccc(C)c2[nH]c(=O)c(CN(Cc3ccc4c(c3)OCO4)Cc3nnnn3Cc3ccco3)cc12	-60.2	u	u	u	u	n
Cc1ccccc1NC(=O)CSc1ccc(-c2ccc(-n3cccn3)cc2)nn1	n	n	n	n	n	n
COc1ccccc1-c1noc(-c2ccc(NCCc3ccccc3)c([N+](=O)[O-])c2)n1	x	n	n	n	x	x

Screens as filed in PubChem.
